Mac1 fbg enh = enhancers of CD11b/CD18 adhesion to fibrinogen, primary screen, K562 cells, luminescence | 93,000 tested, 0.07% active | activation, % at 10 µM | ATPlite luminescence | AID 1499, 2009;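 active = 10 µM primary screen giving 50% or more activity, confirmed by 40% or more on retest at that dose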
Target sequence (P05107 whole entry, looked up, other chains not shown): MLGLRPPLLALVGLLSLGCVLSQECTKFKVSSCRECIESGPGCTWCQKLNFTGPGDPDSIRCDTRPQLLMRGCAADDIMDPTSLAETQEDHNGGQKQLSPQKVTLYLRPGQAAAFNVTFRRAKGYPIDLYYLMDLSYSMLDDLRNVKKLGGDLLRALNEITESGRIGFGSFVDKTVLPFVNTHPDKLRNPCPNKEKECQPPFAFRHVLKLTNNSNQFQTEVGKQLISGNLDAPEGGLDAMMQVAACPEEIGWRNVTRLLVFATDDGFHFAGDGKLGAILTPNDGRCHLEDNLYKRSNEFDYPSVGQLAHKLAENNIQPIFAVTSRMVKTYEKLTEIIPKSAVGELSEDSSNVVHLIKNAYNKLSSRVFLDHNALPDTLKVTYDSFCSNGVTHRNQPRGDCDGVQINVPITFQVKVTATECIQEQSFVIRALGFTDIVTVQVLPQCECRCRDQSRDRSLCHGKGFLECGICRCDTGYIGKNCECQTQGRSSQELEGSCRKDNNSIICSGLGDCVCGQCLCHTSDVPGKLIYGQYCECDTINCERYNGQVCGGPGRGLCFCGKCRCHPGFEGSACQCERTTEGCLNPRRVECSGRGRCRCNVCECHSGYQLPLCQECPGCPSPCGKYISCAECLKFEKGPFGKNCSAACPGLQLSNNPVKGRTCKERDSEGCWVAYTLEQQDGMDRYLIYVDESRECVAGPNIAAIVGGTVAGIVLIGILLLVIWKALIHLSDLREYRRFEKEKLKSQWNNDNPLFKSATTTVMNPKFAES
Cav3 T inh = Cav3.2 calcium influx blockers – cell-based, Fluo-4 calcium fluorescence, FDSS, MLSMR library, primary screen; AID 449739, 2010; Cav3.2-expressing cells; active compounds read low; B-score at 10 µM; 100,000 tested, 4% active;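 active = single-dose well whose peak fluorescence ratio is a statistical outlier from its plate by either plate-standardised score or position-corrected B-score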
PTK2B oligo ant = antagonists of Pyk2 self-association, primary screen, Q293 cells, FERM NanoBiT luminescence, HTS; active compounds read low; 99,000 tested, 0.83% active; Protein-tyrosine kinase 2-beta (Homo sapiens), Q14289; z-score (the deposit names both 25 µM and 10 µM);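 active = Z-score of -3 or lower, scaled per plate to the spread of control and sample wells; inactive = z-score above -3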;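 note: negative z-score means lost luminescence so less FERM oligomerization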
CD11b adhes inh = inhibitors of CD11b/CD18 adhesion to fibrinogen, primary screen, K562 cells, luminescence. Integrin beta-2 (Homo sapiens) + Integrin alpha-M (Homo sapiens), P05107+P11215. ATPlite luminescence; Mn2+ added to activate the integrin. inhibition, % at 10 µM. 93,000 tested, 0.54% active;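 active = primary inhibition of 50% or more at 10 µM, then 40% or more on retest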
Ec RNAP inh = E. coli RNAP inhibitors, biochemical | E. coli RNA polymerase, fluorescence transcription assay | inhibition, %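 (tested at 10 µM)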 | 62,000 tested, 0.2% active; in the data active = inhibition above about 20%;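 note: 0% = enzyme without compound and 100% = no enzyme blank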
Numbers without * were called inactive; x = no result given. Only some compounds are listed: those with a hit (about 4.2% of all), similar ones and a draw of the others.

SMILES	Mac1 fbg enh	Cav3 T inh	PTK2B oligo ant	CD11b adhes inh	Ec RNAP inh
CCCCNC(=O)c1sc(=S)n(-c2ccccc2OC)c1N	5	0.18	1.1	-19	x
Cc1cccc(NC(=O)N2CCN(Cc3ccccc3)CC2)c1	x	0.053	-0.25	x	x
Cc1cc(/C=N/NC(=O)c2cccs2)c(C)n1-c1ccccc1	-4	-7.9*	0.15	48	x
Cc1csc(NC(=O)CSc2nnc(Cc3cccn3C)n2-c2ccc(F)cc2)n1	-4	-5.8*	x	11	3
O/N=C/c1cc(Br)ccc1OCc1ccc(F)cc1	x	-4.6*	-1.9	x	x
CN1/C(=C\C=Nc2ccc3ccccc3c2)C(C)(C)c2ccccc21	x	-9.4*	-0.97	x	x
Cc1cccc(/C=C/C(=O)c2cc(Br)ccc(=O)c2O)c1	-7	-1.8	0.54	85*	x
c1ccc(-c2csc(=Nc3cccnc3)n2CC2CCCO2)cc1 (configuration not stated)	2	x	x	11	x
Cc1ccc(NC(=O)Cn2c(=O)n(CCCC(=O)NCc3ccco3)c(=O)c3ccccc32)cc1	-2	0.1	-3.1*	-16	-1
O=C(NC(NCC1CCCO1)C(Cl)(Cl)Cl)c1cccc2ccccc12 (configuration not stated)	-3	-5*	0.68	7	x
CCNC(=S)NNC(=O)c1cccs1	x	1.1	-0.24	x	x
Cc1ccc(NC(=O)CSc2nnc(Cc3cccn3C)n2-c2ccc(F)cc2)c(C)c1	-2	-10*	x	2	6
COc1cc(/C=C\C(=O)NCc2ccc3c(c2)cc(C)n3C)cc(OC)c1OC	x	-0.28	x	x	x
Cc1cccc(C(=O)/C=C2/c3ccccc3CC(C)(C)N2C)c1	6	-4.2*	0.48	0	x
CCN(CC)S(=O)(=O)c1ccc(C(=O)NCCSc2c[nH]c3ccccc23)cc1	x	-4.6*	x	x	x
CCSc1nc(N)c(C#N)c(-c2ccccc2Cl)c1C#N	-2	0.00056	-3.7*	8	7
CCCCNC(=O)c1sc(=S)n2c1[nH]c(=O)c1ccccc12	-10	-3.1	1.1	97*	6
CSc1nnc(-c2sccc2OCc2ccc(C)cc2)n1C	0	-0.16	0.31	-2	x
CCOC(=O)COc1ccc(-c2nnc(-c3ccccc3)o2)cc1	-1	-1.4	-0.12	7	-2
COCC(C)n1c(C)cc(C(=O)COC(=O)c2oc3ccccc3c2C)c1C (configuration not stated)	-2	-5.8*	-0.05	39	13
c1ccc(-c2n[nH]c(-c3ccccc3)c2-c2nc3ccccc3[nH]2)cc1	x	-5.2*	-0.88	x	x
COc1ccc(C)cc1NC(=O)C(NCC1CCCO1)c1ccccc1 (configuration not stated)	x	x	0.48	x	x
Cc1ccc(C(=O)COC(=O)C2CC(=O)N(c3nc(-c4ccccc4)cs3)C2)cc1 (configuration not stated)	-1	-1.3	1.6	1	x
COc1c(C(CC(C)C)OC(C)=O)ccc2c1C(=O)OCc1cc(C)cc(O)c1O2 (configuration not stated)	x	-3.8*	x	x	x
O=C(CN1CCOCC1)N1CCN(c2ccc3ccccc3n2)CC1	x	0.33	x	x	x
SMILES	Mac1 fbg enh	Cav3 T inh	PTK2B oligo ant	CD11b adhes inh	Ec RNAP inh
Cc1ccc(S(=O)(=O)NCC(=O)NCc2ccncc2)cc1	x	0.42	-0.99	x	x
Cc1cccc(C)c1Nc1nnc(SCc2cc([N+](=O)[O-])cc3c2OCOC3)s1	-1	-2.1	-1.4	-3	x
Cc1nc2cc(N3CCCCC3)c(NC(=O)c3ccncc3)cc2c(=O)n1Cc1ccc(Cl)cc1	-2	x	x	18	x
CC(Nc1ccc(Br)cc1)C(=O)N/N=C/c1ccccc1OCc1ccccc1 (configuration not stated)	0	-3.3	-0.6	1	x
Cc1[nH]c2ccccc2c1C(=O)COC(=O)c1c(-c2c(F)cccc2Cl)noc1C	4	x	x	16	x
CCN(CC)c1ccc(NC(=O)COC(=O)/C=C/c2nc3ccccc3s2)cc1	6	x	x	-11	x
COc1ccc(OC)c(C(c2nnnn2C2CCCC2)N2CCN(c3ccccc3)CC2)c1 (configuration not stated)	-4	x	-3.5*	-16	2
COCOc1ccc(C=O)cc1OCOC	x	0.19	x	x	x
C/C=C1\COC(C(=O)NCCCN2CCCC2=O)(C(F)(F)F)C=C1C=C(C)C (configuration not stated)	x	1.3	x	x	x
COC(=O)CNC(c1ccccc1)c1cc(Br)ccc1NC(=O)OCc1ccccc1 (configuration not stated)	2	-9.4*	-2.2	6	x
Cc1ccc(SCC(=O)N2c3ccccc3Sc3ccccc32)cc1	6	-5.8*	0.75	8	x
COc1ccc(CNC(=O)Nc2ccc(C)cc2)cc1	2	0.031	1.1	-4	1
COc1ccccc1/C=N/NC(=O)CC(=O)NCc1cccnc1	0	x	x	-7	x
COCCn1nnnc1C(c1ccccc1OC)N1CCN(c2ccccc2F)CC1 (configuration not stated)	-1	-0.028	-2.8	7	2
CCOc1ccccc1NC(=S)/C(=C(\[O-])c1ccc2c(c1)OCCO2)[n+]1ccc(CC)cc1	-1	0.15	-0.21	-8	x
CCOC(=O)Cn1c(=N)n(Cc2ccccc2)c2ccccc21	-4	-0.71	0.36	-11	3
CCCCCCC(=O)NNC(=O)CC(=O)Nc1ccccc1C(=O)O	6	x	0.43	5	x
CC(C)(C)c1csc(NC(=O)Cn2c(=O)oc3ccccc32)n1	-1	-10*	-3.4*	-54	4
COc1ccc(S(=O)(=O)Nc2ccccn2)c(C)c1C	-4	0.14	-0.96	-3	5
Cc1nc(-c2cccc(S(=O)(=O)N3CC(C)CC(C)C3)c2)cs1 (configuration not stated)	0	-2.6	-3*	4	x
CCn1c(COc2ccccc2C)nnc1SCC(=O)CC(=O)Nc1ccccc1OC	6	-4.9*	1.3	8	6
CC(NC(=O)COc1ccc(-c2nnco2)cc1)c1ccc(Cl)cc1Cl (configuration not stated)	-1	x	x	22	x
CCC(Oc1ccccc1)C(=O)Nc1nnc(C)s1 (configuration not stated)	-8	0.093	-1.4	-1	-5
COc1ccc(CC(=O)Nc2oc(-c3ccccc3)c(-c3ccccc3)c2C#N)cc1OC	x	-5.6*	-3.3*	x	2
CS(=O)(=O)N(CC(=O)Nc1cccc(Cl)c1Cl)c1ccccc1	0	-0.63	-1.2	-3	x
O=S(=O)(c1ccccc1)c1cnn(-c2ccccc2)c1-c1ccc(Cl)cc1	-6	-3.9*	-2.1	-14	x
CC1(C)Cc2c(C#N)c(N3CCN(C(=O)c4ccco4)CC3)nc(Cc3ccccc3)c2CO1	-2	-4.6*	-1.8	7	-5
COc1cccc(NC(=O)C(=O)N/N=C/c2cc(C)n(-c3ccc(Cl)c(Cl)c3)c2C)c1	24	-5.6*	0.32	7	x
COc1cccc(CNc2ncc(Br)cc2Br)c1O	-2	-0.071	-0.66	0	9

Screening data (PubChem BioAssay)
